Screening results: PubChem, National Center for Advancing Translational Sciences (NCATS)
BAZ2B inh = BAZ2B (human) inhibition. AlphaScreen BAZ2B-H3K14Ac peptide displacement. Potency, µM (titrated, usually from 114 µM), for the others: at the highest dose activity change, negative = inhibition, hits mostly inhibitors. hit rate 4.4% among 360,000. AID 504333; also: % is scaled to controls: 0 for no effect and ±100 for the full control effect; nearly all actives have a fitted effect of over 60% in size
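Multi-concentration screen (max 110 uM) measuring displacement of acetylated histone H3 peptide from BAZ2B by AlphaScreen, using 50 nM protein, 50 nM peptide and 10 ug/mL streptavidin donor plus Ni-chelate acceptor beads.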
L3MBTL1 inh = blocks human L3MBTL1. Q9Y468. AlphaScreen L3MBTL1–H3K9me1 peptide binding. Potency, µM (doses to about 57.1 µM), without a hit: top-dose activity, negative = inhibition, hits mostly inhibitors. hit rate 0.66% among 230,000. AID 485360; also: % is scaled to controls: 0 for no effect and ±100 for the full control effect; nearly all actives have a fitted effect of over 60% in size
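L3MBTL1 50 nM + b-AHA-H3(1-15)K9me1 75 nM, 30 min RT; compound added, 30 min RT; streptavidin donor/Ni-chelate acceptor beads 10 ug/mL each final, 30 min RT dark; AlphaScreen read.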
G9a block = blocks human histone lysine methyltransferase G9a; hit rate 8.8% among 350,000; G9a H3K9 monomethylation, AlphaScreen, 2 h; Potency, µM (top dose mostly 102 µM), for the others: at the top dose activity, negative = inhibition, most hits filed as inhibitors; Q96KQ7; also: % is scaled to controls: 0 for no effect and ±100 for the full control effect; nearly all actives have a fitted effect of over 75% in size
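Compounds were preincubated with 20 nM G9a for 15 min, after which biotinylated H3K9 peptide (500 nM) and SAM (20 uM) started a 2 h room-temperature reaction. Monomethylated product was quantified by antibody-based AlphaScreen chemiluminescence.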
JMJD2A Tudor inh = inhibitors of human JMJD2A Tudor domain; AID 504339; AlphaScreen JMJD2A-Tudor / H3K4me3 peptide binding; hit rate 4.4% among 390,000; Potency, µM (highest dose often 114 µM), for the others: top-dose activity change, negative = inhibition, actives largely listed as inhibitors; also: % is scaled to controls: 0 for no effect and ±100 for the full control effect; nearly all actives have a fitted effect of over 50% in size
GLS inh = inhibitors of human glutaminase (GLS); GLS enzymatic activity, qHTS titration; hit rate 0.21% among 410,000; O94925; Potency, µM (top dose mostly 45.5 µM), for inactives: at the top dose activity change, negative = inhibition, hits mostly inhibitors; also: % is scaled to controls: 0 for no effect and ±100 for the full control effect
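hKGA in 45 mM KH2PO4 pH 8.2, 0.02% Tween-20 with pin-transferred compounds; 1 mM L-glutamine (stock) plus glutamate oxidase/HRP/Amplex Red coupling added. Fluorescence read initially and after 30 min at RT.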
HP1b chromo inh = blocks HP1-beta chromodomain binding to methylated histone tails. P83916. AlphaScreen HP1-beta / biotin-H3K9me3 peptide binding. Potency, µM (top dose mostly 114 µM), for the others: top-dose activity change, negative = inhibition, hits mostly inhibitors. hit rate 0.56% among 390,000. AID 540317; also: nearly all actives have a fitted effect of over 70% in size
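Compound inhibition of the preformed complex between 50 nM HP1-beta and 50 nM biotinylated H3K9me3 peptide was read by AlphaScreen. Buffer was PBS pH 7.4 with 0.01% Tween-20. Incubations ran 30 min at room temperature, with 10 ug/mL donor/acceptor beads.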
The depositor's hits bear a star; ? = inconclusive; nt = no result shown; [ ] = another dose, or the depositor's remark. Compounds with a hit are over-represented: about 10% of the library has one in this group of screens. Calls follow the shape of the dose curve; as a rule, active = well fitted curve in the direction sought with a large enough effect; inconclusive = small, poorly fitted or top-dose-only effect, or another doubt; inactive = no such curve, though single readings can be large; an effect the other way counts as inactive or inconclusive. Potency is read from the fitted curve at half-maximal effect.

SMILES	BAZ2B inh	L3MBTL1 inh	G9a block	JMJD2A Tudor inh	GLS inh	HP1b chromo inh
CCNC(=S)N/N=C(\C)c1ccco1	-12.6%	5.4%	35.5µM*	-17.1%	-5.8%	3.9%
CC(C)(CN1CCCC1)NS(=O)(=O)c1ccc(Cl)cc1	5.5%	nt	4.6%[12.7 µM]	0.0%	8.9%	0.2%
CCCCOc1ccc(C(=O)NCC(=O)N(C)CC(=O)Nc2ccc(N3CCOCC3)cc2)cc1	-1.5%	2.9%	25.1µM*	-30.8%	26.5%	-11.3%
CCc1c(C)c(C#N)c2[nH]c3ccccc3n2c1=S	35.5µM*	-18.9%	nt	5.62µM*	?	20µM*
CC(=O)Nc1ccc(S(=O)(=O)Nc2ccc([N+](=O)[O-])cc2)cc1	nt	nt	-43.2%[2.33 µM]	nt	-11.8%	nt
Cc1cc(/C=N/NC(=O)c2ccncc2)c(C)n1-c1ccccc1	?	-4.5%	?	-26.8%	-14.6%	2.4%
COc1cccc(COC(=O)c2ccc(-c3nnn(Cc4cccc(OC)c4)n3)cc2)c1	21.3%	nt	46.0%[59 µM]	36.2%	-10.6%	93.9%
O=C(COC(=O)c1cnc(Cl)c(Cl)c1)Nc1ccc(S(=O)(=O)N2CCCC2)cc1	-0.2%	7.6%	-5.6%	-14.9%	0.0%	3.8%
Cc1cc(C)cc(NC(=O)C(CC(C)C)NC(=O)C2CCCCC2)c1 (stereo unspecified)	0.3%	nt	19.0%[59 µM]	-1.0%	0.7%	32.1%
COc1ccccc1-c1nc2s/c(=C\c3cccs3)c(=O)n2n1	-32.8%	nt	2.82µM*	-5.3%[11.4 µM]	-1.6%	-37.7%
NS(=O)(=O)c1ccc(-c2ccc(C=O)o2)cc1	-2.9%	20.2%	-42.1%	-8.3%[11.4 µM]	-4.5%	51.1%
C=C(C)CSC1=C(C#N)C(c2ccccc2Cl)CC(=O)N1 (stereo unspecified)	5.2%	-0.7%	44.7µM*	?	1.2%	?
Fc1ccc(/C=N/n2cnn(Cc3ccccc3Cl)c2=S)cc1	26.0%	9.0%	20µM*	27.3%	-25.1%	-4.5%
O=C(Cn1c2ccccc2c(=O)c2ccccc21)Nc1cccc(F)c1	-6.8%	7.6%	13.0%	15.8µM*	-17.3%	6.4%
CCNc1ccc(Br)cc(C(=O)/C=C/c2ccccc2Cl)c1=O	nt	nt	nt	44.7µM*	12.2%	-35.4%
Clc1ccccc1CN1CCc2nc(N3CCN(c4ncccn4)CC3)ncc2C1	50.1µM*	nt	?	35.5µM*	5.9%	?
CCCOC(=O)c1cc(-c2ccc(/C=C3/C(=O)N(C)C(=O)C(C#N)=C3C)o2)ccc1Cl	nt	nt	nt	56.2µM*	24.8%	?
COc1ccc(CCNC(=O)Cn2cc(C(=O)c3ccc(Cl)cc3)c(=O)c3ccc(C)nc32)cc1OC	48.2%[57.1 µM]	nt	-5.4%[59 µM]	-18.4%	0.4%	52.8%
Cc1ccc(-c2nc(NC(=O)CSc3nc(C)nc4sc5c(c34)CCCC5)ns2)cc1	1.6%	nt	-7.8%[59 µM]	-15.5%	-6.9%	21.2%
COC(=O)N/N=C/c1cc(C)n(-c2ccc(Br)cc2)c1C	44.7µM*	-18.2%	nt	-25.3%	-7.1%	?
Cc1ccc(C(=O)CSc2nnc(-c3ccco3)n2CC2CCCO2)cc1 (stereo unspecified)	1.9%	3.8%	11.2µM*	-31.5%	6.8%	9.2%
COC(=O)c1cc(-c2ccc(C)o2)nc2ccccc12	?	-16.3%	?	?	-3.8%	?
O=C1C(=Cc2ccco2)CCCC1=Cc1ccco1	nt	nt	nt	56.2µM*	?	?
Cc1ccc(S(=O)(=O)N2CCN(S(=O)(=O)c3ccc4c(c3)OCCCO4)CC2)cc1	nt	nt	nt	-26.2%[57.1 µM]	nt	12.1%[57 µM]
O=C(c1ccccc1Cl)N1CCCC(c2nc3c(nnn3Cc3ccc(F)cc3F)c(=O)[nH]2)C1 (stereo unspecified)	-3.4%	nt	5.7%[59 µM]	-20.5%	8.2%	17.3%
COc1ccc(NC(=O)c2cc3nc(-c4ccc(Cl)c(Cl)c4)cc(C(F)(F)F)n3n2)c(OC)c1	-2.3%	nt	2.8%[59 µM]	-19.6%	-9.1%	13.5%
Cc1ccc(OCC(=O)Nc2ccc3nn(-c4ccc(C)cc4)nc3c2)cc1	-13.0%	nt	13.1%[59 µM]	-1.1%	-23.4%	11.2%
